# Laboratory results as given in PubChem BioAssay AID2284364 (EPA ToxCast).
# Active and inactive are the calls of the source. Rule for the calls: active = hit-call score of the fitted dose curve at least 0.9, where 1 is the maximum; inactive = score below 0.9.
# Target: Peroxisome proliferator-activated receptor gamma (Homo sapiens) (UniProt P37231)
# Test: ERF_US_NR_hPPARG: Eurofins (ERF) Nuclear Receptor (NR) Cell Based Protein-Protein Interaction LeadHunter Assay for human Peroxisome Proliferator-activated Receptor-gamma (PPARg) Agonism
# Protocol: ERF_US_NR_hPPARG is a cell-based, single-readout assay that uses extracted gene-proteins in a cell-line assay. Measurements were taken 5 hours after chemical dosing in a 384-well plate. See PPARgamma Human NHR Cell Based Agonist Protein-Protein Interaction Assay, DiscoverX.ERF_US_NR_hPPARG is an assay component calculated from the ERF_US_NR_hPPARG assay. It is designed to measure […] using a type of binding reporter as detected by scintillation counting with radiometry technology.Data from the assay component ERF_US_NR_hPPARG was analyzed at the assay endpoint, ERF_US_NR_hPPARG, in the positive analysis fitting direction relative to DMSO as the negative control and baseline of activity. Using a type of binding reporter, gain-of-signal activity can be used to understand changes in binding as they relate to gene PPARG. To generalize the intended target to other relatable targets, this assay endpoint is annotated to the nuclear receptor intended target family, where the subfamily is non-steroidal.
# Cells were seeded in a total volume of 20 uL into white walled, 384-well microplates and incubated at 37C overnight prior to testing.Briefly, intermediate dilution of sample stocks was performed to generate 5X sample in assay buffer. 5 uL of 5X sample was added to cells and incubated at 37C for 300 minutes. […] The results are expressed as a percent efficacy of the control ligand.
# Sequence of Peroxisome proliferator-activated receptor gamma (Homo sapiens) (P37231 whole entry, looked up): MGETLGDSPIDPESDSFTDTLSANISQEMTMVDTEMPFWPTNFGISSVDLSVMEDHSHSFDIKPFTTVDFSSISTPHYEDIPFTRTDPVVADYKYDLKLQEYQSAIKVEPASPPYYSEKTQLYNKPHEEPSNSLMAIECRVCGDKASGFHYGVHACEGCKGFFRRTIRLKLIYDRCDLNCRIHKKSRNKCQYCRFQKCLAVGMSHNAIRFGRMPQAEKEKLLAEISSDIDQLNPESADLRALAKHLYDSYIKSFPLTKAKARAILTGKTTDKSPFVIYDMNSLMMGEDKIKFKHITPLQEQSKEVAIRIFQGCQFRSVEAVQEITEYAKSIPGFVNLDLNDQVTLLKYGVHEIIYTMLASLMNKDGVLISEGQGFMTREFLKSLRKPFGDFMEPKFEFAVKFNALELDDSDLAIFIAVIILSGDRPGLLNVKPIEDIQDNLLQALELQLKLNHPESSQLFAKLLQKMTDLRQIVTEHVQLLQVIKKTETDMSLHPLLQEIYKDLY
smiles,measurement,value
O=S(=O)(O)C(F)(F)C(F)(F)C(F)(F)C(F)(F)C(F)(F)C(F)(F)C(F)(F)C(F)(F)F,outcome,inactive
